This note sets out measurements from PubChem BioAssay.

The target of one assay is Albumin (Bos taurus) (UniProt P02769). Description: bovine serum albumin binders on microarray, profiling panel, artefact control for SMM control protein annotation, biochemical, small-molecule microarray, Alexa647 label, 635/667 nm fluorescence (AID 1118).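 Note: score merges 667 nm emission intensity and signal-to-noise per printed compound spot.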 The settings on record: BSA-A647 binding, fluorescence 635 nm, higher = more signal.
Sequence of Albumin (Bos taurus) (P02769 whole entry, looked up): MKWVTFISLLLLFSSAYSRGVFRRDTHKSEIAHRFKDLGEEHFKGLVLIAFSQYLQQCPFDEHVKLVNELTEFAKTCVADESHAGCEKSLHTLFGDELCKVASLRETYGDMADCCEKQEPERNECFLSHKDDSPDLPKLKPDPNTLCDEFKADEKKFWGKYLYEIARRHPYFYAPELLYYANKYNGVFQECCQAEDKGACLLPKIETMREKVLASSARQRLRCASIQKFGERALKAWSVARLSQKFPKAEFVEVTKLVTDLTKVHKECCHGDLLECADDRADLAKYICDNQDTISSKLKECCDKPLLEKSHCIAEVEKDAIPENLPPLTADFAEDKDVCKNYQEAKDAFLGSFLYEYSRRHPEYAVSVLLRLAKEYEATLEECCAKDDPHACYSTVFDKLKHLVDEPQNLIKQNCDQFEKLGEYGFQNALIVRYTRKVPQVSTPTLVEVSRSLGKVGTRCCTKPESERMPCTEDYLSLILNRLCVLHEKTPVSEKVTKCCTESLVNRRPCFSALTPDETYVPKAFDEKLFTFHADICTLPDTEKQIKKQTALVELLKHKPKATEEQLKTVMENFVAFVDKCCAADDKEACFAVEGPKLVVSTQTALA
The nature of assay [1]: small-molecule microarray binders of probe aXIP, primary screen, biochemical, NeuroSMM set, 635/667 nm fluorescence (AID 1119).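 Note: probe is the protein aXip251-270 applied at 1 µg/mL to compound-printed slides; binding of probe to printed compounds measured as 667 nm fluorescence plus signal to noise.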 The settings on record: higher = more signal, called active from +8 up or from −8 down.
Assay [2] can be described thus: small-molecule binders of probe aNOTCH3, primary screen, biochemical, small-molecule microarray, 635/667 nm fluorescence (AID 1120).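 Note: probe is a biotin-tagged antibody raised against NOTCH3 rather than NOTCH3 protein; score merges spot fluorescence near 667 nm with spot signal to noise.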 The settings on record: higher = more signal.
The nature of assay [3]: small-molecule binders of probe aNOTCH2, primary screen, biochemical, small-molecule microarray, 635/667 nm fluorescence (AID 1121).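 Note: score merges feature fluorescence read at 667 nm with its signal to noise.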 The settings on record: higher = more signal.
The target in assay [4] is Carbonic anhydrase 2 (Homo sapiens) (UniProt P00918). The assay is described as follows: CAII small-molecule binders, profiling panel, biochemical, small-molecule microarray, Alexa647-labelled CAII (AID 1122). To be noted: CAII-A647 binding fluorescence, higher = more signal.
Assay [5] can be described thus: COS7 lysate on small-molecule microarray, probe aHis, 635 nm (AID 1123).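 Note: z-score combines 667nm fluorescence intensity with signal-to-noise per printed compound spot.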 To be noted: COS7 cell lysate, fluorescence, higher = more signal.
Assay [6] is described as follows: compound binding in COS7 lysate, probe aLAP1, primary screen, cell lysate, small-molecule microarray (AID 1124).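 Note: lysate comes from COS7 cells expressing LAP1 and is applied at 0.3 µg/mL; score merges spot fluorescence near 667 nm with signal-to-noise over triplicate slides.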 To be noted: probe aLAP1, fluorescence, higher = more signal.
Another assay deals with Sam68 (KHDRBS1). The assay is described as follows: Sam68 small-molecule binders, primary screen, biochemical, small-molecule microarray, 635 nm fluorescence (AID 1125).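 Note: score merges 667 nm channel intensity with signal to noise over triplicate slides.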 To be noted: small-molecule microarray binding, higher = more signal.
In assay [7] the test system is Chordin-like protein 2 (CHRDL2). Description: CHRDL2 small-molecule binders, primary screen, biochemical, small-molecule microarray, 635 nm fluorescence (AID 1126).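 Note: printed compound slides probed with Chrdl2 protein at 4 µg/mL for 1 h at 4 C; score merges 667 nm emission intensity with signal to noise over three replicate slides.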 To be noted: small-molecule microarray binding, fluorescence 635 nm; higher = more signal.
For assay [8], the target named is Concanavalin-A (Canavalia ensiformis) (UniProt P02866). The assay is described as follows: ConA small-molecule binders, primary screen, artefact control for SMM control protein annotation, biochemical, small-molecule microarray, Alexa647 label, 635 nm (AID 1127).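 Note: z combines 667 nm emission intensity with signal-to-noise across three replicate slides.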 To be noted: ConA-A647 binding fluorescence, higher = more signal.
Sequence of Concanavalin-A (Canavalia ensiformis) (P02866 whole entry, looked up): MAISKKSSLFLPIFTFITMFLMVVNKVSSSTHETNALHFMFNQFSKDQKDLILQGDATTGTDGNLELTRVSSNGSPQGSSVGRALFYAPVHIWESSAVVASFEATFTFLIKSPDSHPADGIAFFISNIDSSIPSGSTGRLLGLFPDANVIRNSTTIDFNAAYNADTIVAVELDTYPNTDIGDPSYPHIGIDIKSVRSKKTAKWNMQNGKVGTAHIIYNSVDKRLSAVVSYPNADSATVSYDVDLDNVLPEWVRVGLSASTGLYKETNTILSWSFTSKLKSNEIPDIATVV
Assay [9] in a line: anti-His antibody binders, primary screen, artefact control for SMM control protein annotation, biochemical, small-molecule microarray, 635 nm fluorescence (AID 1128).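 Note: score merges feature fluorescence with signal-to-noise for each printed compound spot.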 To be noted: anti-His Alexa647 antibody binding, higher = more signal.
Assay [10] relates to Human papillomavirus type 1a E7 protein (residues 1-88). Description: HPV1a E7 small-molecule binders, primary screen, biochemical, small-molecule microarray, residues 1-88, 635 nm (AID 1129). The settings on record: small-molecule microarray binding, fluorescence 635 nm; higher = more signal.
Assay [11] addresses Focal adhesion kinase 1 (Homo sapiens) (UniProt Q05397). Description: small-molecule microarray binders of FAK, primary screen, biochemical, 635/667 nm fluorescence, BSA, DTT (AID 1130).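 Note: composite of spot emission at 667 nm and signal to noise over triplicate slides.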 The settings on record: PTK2 binding, 635 nm fluorescence, higher = more signal.
The test system of assay [12] is Fibrinogen (Alexa647-labelled). The assay is described as follows: fibrinogen binders on compound microarrays, profiling panel, artefact control for SMM control-protein annotation, biochemical, small-molecule microarray, 635/667 nm fluorescence (AID 1131).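 Note: z-score merges 667 nm fluorescence with per-spot signal-to-noise over triplicate slides.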 The settings on record: fibrinogen-A647 binding fluorescence, higher = more signal.
The target in assay [13] is Follistatin (Homo sapiens) (UniProt P19883). Description: follistatin binders on small-molecule microarrays, primary screen, biochemical, small-molecule microarray, 635/667 nm fluorescence (AID 1132). To be noted: FST binding, 635 nm fluorescence, higher = more signal.
Sequence of Follistatin (Homo sapiens) (P19883 whole entry, looked up): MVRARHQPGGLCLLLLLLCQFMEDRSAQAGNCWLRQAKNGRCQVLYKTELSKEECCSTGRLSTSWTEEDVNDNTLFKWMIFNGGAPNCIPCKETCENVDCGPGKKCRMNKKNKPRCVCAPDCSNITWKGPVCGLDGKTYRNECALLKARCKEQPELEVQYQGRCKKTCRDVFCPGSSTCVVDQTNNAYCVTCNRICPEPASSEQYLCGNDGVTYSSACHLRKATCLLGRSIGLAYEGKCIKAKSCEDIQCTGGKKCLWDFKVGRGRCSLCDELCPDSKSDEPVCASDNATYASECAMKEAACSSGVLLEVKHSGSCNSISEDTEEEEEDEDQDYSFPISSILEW
For assay [14], the target named is Fibroblast growth factor 2 (Homo sapiens) (UniProt P09038). Description: FGF2 binders on small-molecule microarrays, primary screen, biochemical, small-molecule microarray, 635/667 nm fluorescence (AID 1133). The settings on record: small-molecule microarray binding, FGF2, fluorescence 635/667; higher = more signal.
Sequence of Fibroblast growth factor 2 (Homo sapiens) (P09038 whole entry, looked up): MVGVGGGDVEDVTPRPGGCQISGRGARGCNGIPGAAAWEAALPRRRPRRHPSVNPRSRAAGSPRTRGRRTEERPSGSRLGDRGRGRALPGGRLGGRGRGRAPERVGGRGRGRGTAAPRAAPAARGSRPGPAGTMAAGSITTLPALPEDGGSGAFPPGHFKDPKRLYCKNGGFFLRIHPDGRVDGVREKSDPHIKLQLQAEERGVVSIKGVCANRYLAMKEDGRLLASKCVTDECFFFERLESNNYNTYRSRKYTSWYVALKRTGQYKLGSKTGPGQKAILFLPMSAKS
The nature of assay [15]: mitochondrial membrane potential change in A549 cells, profiling panel, cell-based, JC-1 fluorescence, basal, 24 h, 100 nL (AID 1138).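 Note: A549 lung adenocarcinoma cells under basal conditions with no added stimulus; test concentration not given here.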 The settings on record: higher = more signal.
The subject of the next assay is Lefty1. Description: Lefty1 binders on small-molecule microarrays, primary screen, biochemical, small-molecule microarray, 635/667 nm fluorescence (AID 1139). To be noted: small-molecule microarray binding, fluorescence 635/667; higher = more signal.
The test system of assay [16] is wheat germ agglutinin (Triticum aestivum), Alexa647-labelled. The assay is described as follows: wheat germ agglutinin binders on compound microarrays, profiling panel, artefact control for SMM control-protein annotation, biochemical, small-molecule microarray, 635/667 nm fluorescence (AID 1140).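 Note: score merges 667 nm feature emission with signal to noise over triplicate slides.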 The settings on record: WGA-A647 binding, 635 nm fluorescence, higher = more signal.

The target of assay [17] is Luciferin 4-monooxygenase (Photinus pyralis) (UniProt P08659). Description: firefly luciferase enzyme inhibitors, primary screen, biochemical, luminescence, purified enzyme, 2006 set (AID 1141).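 Note: cell-free assay with purified firefly luciferase at 100 ng per well in PBS; test concentration not given here.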 To be noted: SteadyGlo luminescence, 30 min, higher = more signal, called active from +8 up or from −8 down.
Sequence of Luciferin 4-monooxygenase (Photinus pyralis) (P08659 whole entry, looked up): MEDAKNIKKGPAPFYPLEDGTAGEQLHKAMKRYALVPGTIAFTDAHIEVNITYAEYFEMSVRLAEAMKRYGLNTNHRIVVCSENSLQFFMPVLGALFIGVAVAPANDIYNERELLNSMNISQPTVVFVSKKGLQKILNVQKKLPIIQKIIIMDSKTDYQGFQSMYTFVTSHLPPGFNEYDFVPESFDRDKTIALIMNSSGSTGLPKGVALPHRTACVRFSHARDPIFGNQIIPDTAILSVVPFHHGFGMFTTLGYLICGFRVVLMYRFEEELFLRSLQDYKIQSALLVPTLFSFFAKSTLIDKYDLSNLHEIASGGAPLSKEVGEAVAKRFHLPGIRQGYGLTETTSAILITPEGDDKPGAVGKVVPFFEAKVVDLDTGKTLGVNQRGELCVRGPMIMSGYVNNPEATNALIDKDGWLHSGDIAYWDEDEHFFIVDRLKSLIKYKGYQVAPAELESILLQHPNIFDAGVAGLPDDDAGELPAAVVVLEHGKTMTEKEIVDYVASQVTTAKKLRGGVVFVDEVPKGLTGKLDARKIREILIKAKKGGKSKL

Activity calls are given as the source filed them.

Sequence of Focal adhesion kinase 1 (Homo sapiens) (Q05397 whole entry, looked up): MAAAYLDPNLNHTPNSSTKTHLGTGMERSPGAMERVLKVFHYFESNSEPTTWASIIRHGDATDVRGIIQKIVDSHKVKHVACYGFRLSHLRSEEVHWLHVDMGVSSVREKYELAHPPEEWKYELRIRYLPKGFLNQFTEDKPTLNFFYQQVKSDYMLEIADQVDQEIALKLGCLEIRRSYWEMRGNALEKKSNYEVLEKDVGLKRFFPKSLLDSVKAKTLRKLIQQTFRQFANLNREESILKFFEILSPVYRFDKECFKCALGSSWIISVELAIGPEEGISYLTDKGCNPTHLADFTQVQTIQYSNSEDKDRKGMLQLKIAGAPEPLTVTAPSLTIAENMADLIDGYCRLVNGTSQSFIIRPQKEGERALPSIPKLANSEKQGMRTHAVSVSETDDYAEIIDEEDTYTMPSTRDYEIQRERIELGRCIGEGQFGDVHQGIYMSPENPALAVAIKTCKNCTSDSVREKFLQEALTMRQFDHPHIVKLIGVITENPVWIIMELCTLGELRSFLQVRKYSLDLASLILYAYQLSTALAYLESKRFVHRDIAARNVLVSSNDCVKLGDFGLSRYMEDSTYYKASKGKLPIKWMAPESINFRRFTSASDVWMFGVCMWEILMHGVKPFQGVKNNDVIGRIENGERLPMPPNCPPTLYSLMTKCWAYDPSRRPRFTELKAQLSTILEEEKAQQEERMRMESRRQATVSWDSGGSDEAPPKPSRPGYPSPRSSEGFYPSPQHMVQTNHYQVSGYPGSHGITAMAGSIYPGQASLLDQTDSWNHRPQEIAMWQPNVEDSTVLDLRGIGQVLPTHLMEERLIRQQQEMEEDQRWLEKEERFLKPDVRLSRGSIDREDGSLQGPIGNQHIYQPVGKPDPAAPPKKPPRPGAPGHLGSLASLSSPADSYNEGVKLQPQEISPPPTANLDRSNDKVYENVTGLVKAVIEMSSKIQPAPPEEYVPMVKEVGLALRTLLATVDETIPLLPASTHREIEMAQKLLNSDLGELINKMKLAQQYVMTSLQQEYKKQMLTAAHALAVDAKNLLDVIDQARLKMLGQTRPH

As to `COCCOC(=O)N1C(=O)[C@@]2(c3cc(C#CCNC(N)=O)ccc31)[C@H](C(=O)N1CCN(c3ncccn3)CC1)[C@H]1C(=O)O[C@H](c3ccccc3)[C@H](c3ccccc3)N1[C@@H]2c1ccccc1OCCO`, the composite z-score stood at 0.413 in the assay with Albumin (Bos taurus); 0.209 in [2]; 0.0066 in [3]; 0.358 in assay [4]; 1.08 in [5]; 0.427 in assay [6]. For the same compound, the composite z-score in the assay with Sam68 (KHDRBS1) stood at 1.31; in assay [7], 0.867; in assay [8] it was 1.02; in assay [9], 1.24; in assay [10] it was 1.07; in assay [11] it was 0.261. The composite z-score stood at 0.797 in [12]; 1.37 in assay [13]; 0.406 in [14]; 0.889 in the assay on Lefty1; 0.749 in assay [16]. In [1], the composite Z-score was 0.255 (inactive). Also, the z-score in assay [15] is -1.55; in [17] it was 1.05 (inactive).
Turning to `COC(=O)c1ccc(C(O)C2C=CC3C(=O)N(C)C(=O)C3N2NC(=O)OC(C)(C)C)o1` (stereo not given), the composite z-score with Albumin (Bos taurus) was determined as 0.538; in assay [2] it was 0.178; in [3], 0.135; in assay [4], 0.436; in [5], 0.489; in assay [6], 0.734. Also, the composite z-score is 0.94 in the assay with Sam68 (KHDRBS1); -0.0987 in [7]; 0.494 in assay [8]; 0.882 in assay [9]; 1.06 in [10]; 0.329 in assay [11]. In addition, the composite z-score in assay [12] amounted to 0.63; in assay [13] it was 0.419; in [14] it was 0.624; with Lefty1 it was 0.0239; in [16], 0.436. Further, in assay [1], the composite Z-score was 1.02 (inactive). Besides, the z-score is -0.414 in [15] and -0.965 (inactive) in assay [17].
Consider `CCOC(=O)C[C@H]1[C@H](OC(=O)c2ccc(-c3ccccc3)cc2)[C@@H](NC(=O)Cc2ccc(OC)cc2)c2cc(OCCCO)ccc2N1C(=O)c1ccc2ccccc2n1`, for which the composite z-score is 0.647 with Albumin (Bos taurus); 0.0408 in assay [2]; -0.0288 in assay [3]; 0.19 in assay [4]; 1.24 in [5]; 0.561 in [6]. Also, the composite z-score in the assay on Sam68 (KHDRBS1) was 0.891; in assay [7], -0.62; in assay [8] it was 0.762; in assay [9], 0.262; in [10], 0.644; in [11] it was 0.529. Moreover, the composite z-score was 0.897 in assay [12]; -0.0303 in assay [13]; -0.433 in assay [14]; 0.484 with Lefty1; 0.419 in [16]. In addition, the composite Z-score in [1] is -1.15 (inactive). Moreover, the z-score in [15] is 0.895; in assay [17], -0.639 (inactive).
As to `C[C@]1(C(=O)NCc2ccccc2)c2ccccc2C(=O)N(Cc2ccc(OC(F)(F)F)cc2)[C@H]1c1ccc(CO)cc1`, the composite z-score is -0.125 in the assay with Albumin (Bos taurus); -0.211 in [2]; -0.103 in assay [3]; 0.681 in [4]; 1.78 in assay [5]; 0.107 in assay [6]. Besides, the composite z-score was 0.426 in the assay with Sam68 (KHDRBS1); -0.256 in [7]; 0.592 in assay [8]; 1.71 in [9]; 1.02 in [10]; 0.549 in [11]. Moreover, the composite z-score is -0.38 in assay [12]; 0.49 in assay [13]; -0.186 in assay [14]; -0.111 with Lefty1; -0.403 in [16]. In addition, in [1], the composite Z-score is 0.843 (inactive). The z-score was 1.27 in assay [15] and 0.882 (inactive) in [17].
`C=CC[C@@]1(C(=O)O)N=C(c2ccc(OCCCO)cc2)O[C@@H]1c1ccccc1N=[N+]=[N-]`: the composite z-score in the assay with Albumin (Bos taurus) worked out at 0.851; in assay [2] it was 0.169; in [3] it was 0.0828; in [4], 0.513; in assay [5], 2.03; in [6] it was 0.906. In addition, the composite z-score in the assay with Sam68 (KHDRBS1) was 1.09; in [7], 0.52; in assay [8], 0.247; in assay [9], 1.06; in assay [10], 0.811; in [11], 0.235. Also, the composite z-score in [12] is 0.987; in [13], 1.1; in assay [14] it was -0.168; with Lefty1, -0.504; in assay [16], 1.36. In addition, in assay [1], the composite Z-score is 0.544 (inactive). Besides, the results for the z-score in [15] and in [17] were 0.117 and -12.9 (active), respectively.
